High-throughput results deposited in PubChem by several laboratories.
AHR act: activators of human aryl hydrocarbon receptor; P35869; AHR-responsive luciferase reporter cells, luminescence; activation, % at 5 µM; actives 2.5% (n = 320,000); AID 2796; in the data active = activation above about 47%
Target sequence (P35869 whole entry, looked up): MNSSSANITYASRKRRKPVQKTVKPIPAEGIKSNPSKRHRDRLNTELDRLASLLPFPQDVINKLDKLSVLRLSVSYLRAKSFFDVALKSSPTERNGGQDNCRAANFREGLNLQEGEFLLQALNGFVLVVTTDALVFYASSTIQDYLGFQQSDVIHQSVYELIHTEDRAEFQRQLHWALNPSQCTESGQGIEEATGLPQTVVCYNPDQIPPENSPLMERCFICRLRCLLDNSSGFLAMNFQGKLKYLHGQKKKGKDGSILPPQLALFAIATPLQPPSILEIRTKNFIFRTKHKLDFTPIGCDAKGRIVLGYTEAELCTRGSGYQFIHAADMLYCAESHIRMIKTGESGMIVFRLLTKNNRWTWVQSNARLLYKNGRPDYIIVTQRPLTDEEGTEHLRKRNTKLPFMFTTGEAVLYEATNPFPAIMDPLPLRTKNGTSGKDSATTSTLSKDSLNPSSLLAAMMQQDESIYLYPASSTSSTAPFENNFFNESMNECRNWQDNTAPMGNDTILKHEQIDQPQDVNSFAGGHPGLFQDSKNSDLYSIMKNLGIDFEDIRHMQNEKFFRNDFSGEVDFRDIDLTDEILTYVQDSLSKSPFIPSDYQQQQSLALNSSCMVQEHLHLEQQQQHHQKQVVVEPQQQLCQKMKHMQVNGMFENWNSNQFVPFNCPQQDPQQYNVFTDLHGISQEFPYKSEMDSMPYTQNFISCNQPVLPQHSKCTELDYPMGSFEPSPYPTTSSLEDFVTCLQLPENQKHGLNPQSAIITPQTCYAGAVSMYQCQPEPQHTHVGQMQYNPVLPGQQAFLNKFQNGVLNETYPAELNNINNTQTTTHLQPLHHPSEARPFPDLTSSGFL
CR mimetic SO: caloric restriction mimetics inhibiting age-related superoxide in yeast. S. cerevisiae aged cells, superoxide DHE fluorescence; hits give low values. superoxide response (% of plate mean), % at 10 µM. actives 0.18% (n = 330,000);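 active = superoxide response under a set limit, about three screen SD below normal, cut at about 65% in these data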;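 note: yeast aged for seven days with compound at 30 °C before DHE staining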
PLCb3 inh: PLC-beta3 (human) inhibition, primary screen; Q01970; Purified PLC-beta3, fluorogenic substrate, fluorescence; inhibition, % at 12.2 µM; actives 0.18% (n = 370,000); AID 720704; in the data active = inhibition above about 11%
sPLA2-III inh: Inhibits HGIII-sPLA2 liposome hydrolysis, primary screen. QFRET BODIPY PC-A2 liposome hydrolysis, fluorescence. actives 0.56% (n = 370,000). Q9NZ20. inhibition, % at 12.2 µM. AID 743126;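 active = inhibition above mean plus 3 SD of compounds lying within the high and low control bounds, cut at about 19% in these data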
HIF activator: HIF pathway transcriptional activation; U2OS HRE-luciferase reporter, luminescence; normalized: DMSO 0%, desferrioxamine 100%; actives 0.32% (n = 300,000); activation, % at 7.5 µM (by protocol); AID 1910;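 active = mean activation of at least 10% of the iron chelator positive control signal, with at least half of replicates also reaching 10%; inconclusive = mean and replicate majority disagree about reaching 10%; inactive = mean and most replicates under 10%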
PLCg1 inh: blocks human PLC-gamma1 enzyme activity; P19174; purified PLC-gamma1, fluorogenic substrate, fluorescence; inhibition, % at 12.2 µM; actives 0.84% (n = 370,000); AID 720700; in the data active = inhibition above about 9.5%
Of the large screens only hits and unclear results are named; the others gave an inactive call. An excerpt weighted towards active compounds, which were near 3.9% of everything screened.

COc1ccc(F)cc1C(=O)C1CCCN(C(=O)c2ccccc2N(C)C)C1 (configuration not stated)	none
O=C1C=CC2=C3c4cc(O)c(O)cc4CC3(O)COC2=C1O (configuration not stated)	PLCg1 inh 16.3 (no result: AHR act, CR mimetic SO, HIF activator)
COc1ccc(CCNC(=O)COC(=O)c2sc(C)nc2C)cc1	none (no result: HIF activator)
O=C(O)Cc1c[nH]c2cccc(O)c12	PLCg1 inh 24.5
O=C(Nc1ccccc1N1CCCC1)c1cccc(F)c1	none
CCC(=O)OCc1cc(=O)oc2ccc3ccccc3c12	none
CC(C)c1ccc(C(C(=O)NC2CCCC2)N(C(=O)c2csnn2)C2CC2)cc1 (configuration not stated)	none
c1cnc2c(OCc3cn4cccnc4n3)cccc2c1	AHR act 71 (no result: HIF activator)
Cc1cc(C)c2c(N)c3cccc(C)c3nc2n1	AHR act 69 (no result: HIF activator)
Oc1[nH]c2ccc(Br)cc2c1N=Nc1ccc(F)cc1	AHR act 62
COc1ccc2c(c1)[nH]c1c(N3CCSCC3)ncnc12	none
CCC(C)(C)c1ccc2c(c1)C(=O)c1ccccc1C2=O	AHR act 71.6
O=C(NCCc1ccc(F)cc1)c1ccc2c(=O)n3c(nc2c1)CCC3	none
CN(Cc1cccs1)C(=O)CSc1nc(N)cc(N)n1	HIF activator 39
O=c1cc(-c2ccc(F)cc2)oc2ccccc12	AHR act 71
NC(=O)c1ccc(NC(=O)COC(=O)CCSc2ccccc2)cc1	none
Cc1cccnc1Nc1nc(-c2ccccn2)cs1	HIF activator 181.8
CCC(C)c1ccc(NC(=O)NCc2cccnc2)cc1 (configuration not stated)	none
Cn1nc(C(=O)NCCCN2CCCCC2)c2c1-c1ccccc1S(=O)(=O)C2	HIF activator 19 (no result: PLCb3 inh, sPLA2-III inh, PLCg1 inh)
O=C1CCCN2N=C(SCC(=O)Nc3nc4ccccc4s3)SC2=N1	PLCg1 inh 10
O=c1c2ccccc2nnn1-c1ccc(Br)cc1	AHR act 117.2
O=C(C1=NN[C@@H]2C(=O)N(c3cccc(C(F)(F)F)c3)C(=O)[C@H]12)C(c1ccccc1)c1ccccc1	HIF activator 57.4
COc1cccc(Nc2nc(C(C)N)cs2)n1 (configuration not stated)	none (no result: AHR act, CR mimetic SO, HIF activator)
COc1ccc(CCNC(=O)c2nn(C)cc2Cl)cc1	none
CC(=O)c1cccc(NC(=S)Nc2cccc3ccccc23)c1	AHR act 54
COc1ccc(/C=N\Nc2ncc(F)c(N3CCOCC3)n2)cc1OC	AHR act 59
COc1ccc(C)cc1NC(=O)C(OC(=O)c1cc(C)oc1C)c1ccccc1 (configuration not stated)	AHR act 73
Cc1[nH]c2ccccc2c1N=Nc1ccccc1C(=O)O	AHR act 74.9
O=C(N/N=C/c1cc2cc3c(cc2nc1Cl)OCCO3)c1ccccc1O	none
Cc1ccc(NC(=S)N2CCC(N(C)CC3CCCO3)CC2)cc1C (configuration not stated)	none
CCNC(=S)N/N=C/c1cccc(/C=N/NC(=S)NCC)c1	none
Clc1ccc(-c2onc3c2CCCC3)cc1	none
CCS(=O)(=O)Nc1ccc(-c2nc3cccnc3s2)cc1	AHR act 66
CCOC(=O)c1cnc(-c2ccccc2)nc1C(F)(F)F	none
Clc1ccc(OCCCCCN2CCCC2)c(Br)c1	none
COc1ccc(CN2CCSc3sccc3C2=O)cc1	none
O=C(Nc1cccnc1)c1cc(-c2cc(Cl)ccc2O)n[nH]1	none
CCCCNC(=O)C1(C)CCC(=O)N1CCOC (configuration not stated)	none (no result: AHR act, CR mimetic SO, HIF activator)
CCCn1nc(C(=O)Nc2ccc(-n3cnnn3)cc2)c2ccccc2c1=O	none (no result: AHR act, CR mimetic SO, HIF activator)
CC(C)CC(=O)NC(c1cccs1)c1ccc2cccnc2c1O (configuration not stated)	HIF activator 68.4 (no result: PLCb3 inh, sPLA2-III inh, PLCg1 inh)
O=c1cc(-c2ccccc2)c2c(O)cc(O)cc2o1	none
O=[N+]([O-])c1cccnc1N/N=C/c1ccccc1O	HIF activator 20.7
Nn1cnnc1N/N=C/c1cccc(Cl)c1Cl	none (no result: AHR act)
CN(C)/C=N/c1nc2nccc(-c3cccs3)n2n1	AHR act 75
CCOc1ncccc1C(=O)Nc1ccc(F)c(F)c1	AHR act 59.8
Brc1ccc(-c2csc(N3CCC(c4nn[nH]n4)CC3)n2)cc1	none (no result: AHR act, CR mimetic SO, HIF activator)
O=C(c1ccc2ncsc2c1)N1CCN(c2ccccc2Cl)CC1	none
COc1ccccc1-c1cc(C(F)(F)F)nc(S(=O)(=O)CCCC(=O)NC(C)C)n1	HIF activator 24
CCNC(=S)N/N=C/c1cc(Br)cc(Br)c1OC	AHR act 63
COc1ccc(/C=C/C(=O)NCCSCc2ccco2)cc1OC	HIF activator 57
O=C(NN1CCCCC1)c1cccc2ccccc12	none
CC(C)C[C@@H](CN)NC(=O)c1nc[nH]c1C(=O)N[C@@H](CC(=O)O)C(=O)CNC[C@H](C)NC(=O)c1nc[nH]c1C(=O)N[C@@H](CC(=O)O)C(=O)O	none (no result: AHR act, CR mimetic SO, HIF activator)
CCS(=O)(=O)N1CCC(C(=O)NC2CCCCC2)CC1	none
CCCCN1CN2Cc3ccccc3C2CS1(=O)=O (configuration not stated)	none (no result: AHR act, CR mimetic SO, HIF activator)
C/C(CCc1oc2ccc(Br)cc2c1-c1ccc(C)o1)=N/O	AHR act 56
CCCCn1c(N)c(N(CCOC)C(=O)C2CCN(S(=O)(=O)c3ccc(F)cc3)CC2)c(=O)[nH]c1=O	none
Cc1cnc(C(=O)OC(C(=O)Nc2cc(C(F)(F)F)ccc2Cl)c2ccccc2)cn1 (configuration not stated)	none
